Records with an inconclusive call do not appear. A call without a number means that no potency is given here. Activity calls are given as the source filed them. Calls follow the shape of the dose curve; as a rule, active = well fitted curve in the direction sought with a large enough effect; inconclusive = small, poorly fitted or top-dose-only effect, or another doubt; inactive = no such curve, though single readings can be large; an effect the other way counts as inactive or inconclusive. Where a SMILES comes first, the peptide text is derived from it.
What was measured:
MKL-1 = assay: qHTS assay to identify novel small-molecules to repurpose for Merkel cell carcinoma treatment (AID 1296009); details: MCC and control cell lines, CellTiter-Glo viability, 72 h; series mostly up to 46 µM; also: nearly all actives have a fitted effect of over 60% in size
Summary of the method: (§1)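 Cell viability, measured as CellTiter-Glo luminescence, was normalized between DMSO and no-cell wells. The cells had been exposed to 8- or 11-point compound dilutions for 72 hr at 37 degree celsius.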

MKL-2 = assay: as above; details: MCC and control cell lines, CellTiter-Glo viability, 72 h; series mostly up to 46 µM
Summary of the method: as §1

UISO = assay: as above; details: MCC and control cell lines, CellTiter-Glo viability, 72 h; series mostly up to 46 µM
Summary of the method: as §1

WaGa = assay: as above; details: MCC and control cell lines, CellTiter-Glo viability, 72 h; series mostly up to 46 µM
Summary of the method: as §1

C33A = assay: Primary qHTS to identify gynecologic anti-cancer compounds using libraries of approved drugs and bioactive compounds (AID 1345084); details: Gynecologic cancer cell panel viability, ATPlite luminescence, 48 h; series mostly up to 57.5 µM; also: nearly all actives have a fitted effect of over 55% in size
Summary of the method: (§2)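 48 h compound exposure at 37 C, 5% CO2; five-point qHTS. ATPlite luminescence readout of cell ATP.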

CAOV3 = assay: as above; details: Gynecologic cancer cell panel viability, ATPlite luminescence, 48 h; series mostly up to 57.5 µM
Summary of the method: as §2

CASKI = assay: as above; details: Gynecologic cancer cell panel viability, ATPlite luminescence, 48 h; series mostly up to 57.5 µM
Summary of the method: as §2

Es-2 = assay: as above; details: Gynecologic cancer cell panel viability, ATPlite luminescence, 48 h; series mostly up to 57.5 µM
Summary of the method: as §2

HeLa = assay: as above; details: Gynecologic cancer cell panel viability, ATPlite luminescence, 48 h; series mostly up to 57.5 µM
Summary of the method: as §2
Potency is read from the fitted curve at half-maximal effect.

Compound: O=C1c2ccccc2CCc2ccccc21
- Potency (MKL-1): inactive
- Potency (MKL-2): inactive
- Potency (UISO): inactive
- Potency (WaGa): inactive
- Potency (C33A): inactive
- Potency (CAOV3): inactive
- Potency (CASKI): inactive
- Potency (Es-2): inactive
- Potency (HeLa): inactive

Compound: CCCC(=O)O[C@]1(C(=O)COC(=O)CC)CC[C@H]2[C@@H]3CCC4=CC(=O)CC[C@]4(C)[C@H]3[C@@H](O)C[C@@]21C
- Potency (MKL-1): inactive
- Potency (MKL-2): inactive
- Potency (UISO): inactive
- Potency (WaGa): inactive
- Potency (C33A): inactive
- Potency (CAOV3): inactive
- Potency (CASKI): inactive
- Potency (Es-2): inactive
- Potency (HeLa): inactive

Compound: CC(C(=O)O)c1ccc(/C=C2\CCCCC2=O)cc1 (configuration not stated)
- Potency (MKL-1): inactive
- Potency (MKL-2): inactive
- Potency (UISO): inactive
- Potency (WaGa): inactive
- Potency (C33A): inactive
- Potency (CAOV3): inactive
- Potency (CASKI): inactive
- Potency (Es-2): inactive
- Potency (HeLa): inactive

Compound: CSc1ccc(/C=C2/C(C)=C(CC(=O)O)c3cc(F)ccc32)cc1
- Potency (MKL-1): inactive
- Potency (MKL-2): inactive
- Potency (UISO): inactive
- Potency (WaGa): inactive
- Potency (C33A): inactive
- Potency (CAOV3): inactive
- Potency (CASKI): inactive
- Potency (Es-2): inactive
- Potency (HeLa): inactive

Compound: COc1cc(NS(=O)(=O)c2ccc(N)cc2)nc(C)n1
- Potency (MKL-1): inactive
- Potency (MKL-2): inactive
- Potency (UISO): inactive
- Potency (WaGa): inactive
- Potency (C33A): inactive
- Potency (CAOV3): inactive
- Potency (CASKI): inactive
- Potency (Es-2): inactive
- Potency (HeLa): inactive

Compound: Cc1ccc(O)cc1
- Potency (MKL-1): inactive
- Potency (MKL-2): inactive
- Potency (UISO): inactive
- Potency (WaGa): inactive
- Potency (C33A): inactive
- Potency (CAOV3): inactive
- Potency (CASKI): inactive
- Potency (Es-2): inactive
- Potency (HeLa): inactive

Compound: CCCCCN(CCCOC)C(=O)C(CCC(=O)O)NC(=O)c1ccc(Cl)c(Cl)c1 (configuration not stated)
- Potency (MKL-1): inactive
- Potency (MKL-2): inactive
- Potency (UISO): inactive
- Potency (WaGa): inactive
- Potency (C33A): inactive
- Potency (CAOV3): inactive
- Potency (CASKI): inactive
- Potency (Es-2): inactive
- Potency (HeLa): inactive

Compound: CC(C)C(=O)OCc1cccc(OC(=O)[C@@H]2N3C(=O)[C@@H](NC(=O)Cc4ccccc4)[C@H]3SC2(C)C)c1
- Potency (MKL-1): inactive
- Potency (MKL-2): inactive
- Potency (UISO): inactive
- Potency (WaGa): inactive
- Potency (C33A): inactive
- Potency (CAOV3): inactive
- Potency (CASKI): inactive
- Potency (Es-2): inactive
- Potency (HeLa): inactive

Compound: CCOc1ncc(F)c(=O)[nH]1
- Potency (MKL-1): inactive
- Potency (MKL-2): inactive
- Potency (UISO): inactive
- Potency (WaGa): inactive
- Potency (C33A): inactive
- Potency (CAOV3): inactive
- Potency (CASKI): inactive
- Potency (Es-2): inactive
- Potency (HeLa): inactive

Compound: CC(=O)O[C@H]1CC[C@@]2(C)C(=CC[C@@H]3[C@@H]2CC[C@]2(C)C(C(C)=O)=CC[C@@H]32)C1
- Potency (MKL-1): inactive
- Potency (MKL-2): inactive
- Potency (UISO): inactive
- Potency (WaGa): inactive
- Potency (C33A): inactive
- Potency (CAOV3): inactive
- Potency (CASKI): inactive
- Potency (Es-2): inactive
- Potency (HeLa): inactive

Compound: O=C(O)[C@H](O)[C@@H](O)[C@H](O[C@@H]1O[C@H](CO)[C@H](O)[C@H](O)[C@H]1O)[C@H](O)CO
- Potency (MKL-1): inactive
- Potency (MKL-2): inactive
- Potency (UISO): inactive
- Potency (WaGa): inactive
- Potency (C33A): inactive
- Potency (CAOV3): inactive
- Potency (CASKI): inactive
- Potency (Es-2): inactive
- Potency (HeLa): inactive

Compound: Cc1ncc([N+](=O)[O-])n1C
- Potency (MKL-1): inactive
- Potency (MKL-2): inactive
- Potency (UISO): inactive
- Potency (WaGa): inactive
- Potency (C33A): inactive
- Potency (CAOV3): inactive
- Potency (CASKI): inactive
- Potency (Es-2): inactive
- Potency (HeLa): inactive

Compound: CCC(C(=O)NC(=O)NC(C)=O)c1ccccc1 (configuration not stated)
- Potency (MKL-1): inactive
- Potency (MKL-2): inactive
- Potency (UISO): inactive
- Potency (WaGa): inactive
- Potency (C33A): inactive
- Potency (CAOV3): inactive
- Potency (CASKI): inactive
- Potency (Es-2): inactive
- Potency (HeLa): inactive

Compound: C[C@@H]1C[C@H]2[C@@H]3CCC4=CC(=O)C=C[C@]4(C)[C@@]3(F)[C@@H](O)C[C@]2(C)[C@@]1(O)C(=O)COC(=O)c1ccncc1
- Potency (MKL-1): inactive
- Potency (MKL-2): inactive
- Potency (UISO): inactive
- Potency (WaGa): inactive
- Potency (C33A): inactive
- Potency (CAOV3): inactive
- Potency (CASKI): inactive
- Potency (Es-2): inactive
- Potency (HeLa): inactive

Compound: Cc1sccc1Br
- Potency (MKL-1): inactive
- Potency (MKL-2): inactive
- Potency (UISO): inactive
- Potency (WaGa): inactive
- Potency (C33A): inactive
- Potency (CAOV3): inactive
- Potency (CASKI): inactive
- Potency (Es-2): inactive
- Potency (HeLa): inactive

Compound: Fc1ccc(C(c2ccc(F)cc2)N2CCNCC2)cc1
- Potency (MKL-1): inactive
- Potency (MKL-2): inactive
- Potency (UISO): inactive
- Potency (WaGa): inactive
- Potency (C33A): inactive
- Potency (CAOV3): inactive
- Potency (CASKI): inactive
- Potency (Es-2): inactive
- Potency (HeLa): inactive

Compound: CC(C)NC(=O)c1ccc(C=O)cc1
- Potency (MKL-1): inactive
- Potency (MKL-2): inactive
- Potency (UISO): inactive
- Potency (WaGa): inactive
- Potency (C33A): inactive
- Potency (CAOV3): inactive
- Potency (CASKI): inactive
- Potency (Es-2): inactive
- Potency (HeLa): inactive

Compound: CCN1CCCC1CN (configuration not stated)
- Potency (MKL-1): inactive
- Potency (MKL-2): inactive
- Potency (UISO): inactive
- Potency (WaGa): inactive
- Potency (C33A): inactive
- Potency (CAOV3): inactive
- Potency (CASKI): inactive
- Potency (Es-2): inactive
- Potency (HeLa): inactive

Compound: CC(=O)Nc1c(I)c(NC(C)=O)c(I)c(C(=O)O)c1I
- Potency (MKL-1): inactive
- Potency (MKL-2): inactive
- Potency (UISO): inactive
- Potency (WaGa): inactive
- Potency (C33A): inactive
- Potency (CAOV3): inactive
- Potency (CASKI): inactive
- Potency (Es-2): inactive
- Potency (HeLa): inactive

Compound: CCCCCCn1c(=O)c2c(ncn2C)n(C)c1=O
- Potency (MKL-1): inactive
- Potency (MKL-2): inactive
- Potency (UISO): inactive
- Potency (WaGa): inactive
- Potency (C33A): inactive
- Potency (CAOV3): inactive
- Potency (CASKI): inactive
- Potency (Es-2): inactive
- Potency (HeLa): inactive

Compound: CCC(=O)O[C@]1(C(=O)COC)[C@@H](C)C[C@H]2[C@@H]3CCC4=CC(=O)C=C[C@]4(C)C3(F)[C@@H](O)C[C@@]21C (some centres not stated)
- Potency (MKL-1): inactive
- Potency (MKL-2): inactive
- Potency (UISO): inactive
- Potency (WaGa): inactive
- Potency (C33A): inactive
- Potency (CAOV3): inactive
- Potency (CASKI): inactive
- Potency (Es-2): inactive
- Potency (HeLa): inactive

Compound: CC(=O)N[C@@H](CO)C(=O)N[C@@H](CC(=O)O)C(=O)N[C@@H](CCCCN)C(=O)N1CCC[C@H]1C(=O)O (Ac-SDKP-OH)
- Potency (MKL-1): inactive
- Potency (MKL-2): inactive
- Potency (UISO): inactive
- Potency (WaGa): inactive
- Potency (C33A): inactive
- Potency (CAOV3): inactive
- Potency (CASKI): inactive
- Potency (Es-2): inactive
- Potency (HeLa): inactive

Compound: C[C@@H]1CCC[C@H](C)N1CCCC(O)(c1ccccc1)c1ccccn1 (some centres not stated)
- Potency (MKL-1): inactive
- Potency (MKL-2): inactive
- Potency (UISO): inactive
- Potency (WaGa): inactive
- Potency (C33A): inactive
- Potency (CAOV3): inactive
- Potency (CASKI): inactive
- Potency (Es-2): inactive
- Potency (HeLa): inactive

Compound: O=[N+]([O-])c1nccn1CO[C@@H](CO)[C@H](O)CO
- Potency (MKL-1): inactive
- Potency (MKL-2): inactive
- Potency (UISO): inactive
- Potency (WaGa): inactive
- Potency (C33A): inactive
- Potency (CASKI): inactive
- Potency (Es-2): inactive
- Potency (HeLa): inactive

Compound: CCCCCCCCCCCCCCCC[n+]1ccccc1
- Potency (MKL-1): 0.841 µM (active)
- Potency (MKL-2): 0.422 µM (active)
- Potency (UISO): 1.68 µM (active)
- Potency (WaGa): 2.11 µM (active)
- Potency (C33A): 17.8 µM (active)
- Potency (CASKI): 7.94 µM (active)
- Potency (Es-2): 17.8 µM (active)
